“And” between values parts separate entries of the source, which are not always exact repeats. Equal values may be shown once. Records with an inconclusive call do not appear. The source made the active and inactive calls. Unless noted, calls follow the shape of the dose curve; as a rule, active = well fitted curve in the direction sought with a large enough effect; inconclusive = small, poorly fitted or top-dose-only effect, or another doubt; inactive = no such curve, though single readings can be large; an effect the other way counts as inactive or inconclusive.
How the values were obtained:
Tov112D = assay: Primary qHTS to identify gynecologic anti-cancer compounds using libraries of approved drugs and bioactive compounds (AID 1345084); conditions: Gynecologic cancer cell panel viability, ATPlite luminescence, 48 h; series mostly up to 57.5 µM; also: nearly all actives have a fitted effect of over 55% in size; also: potency is read from the fitted curve at half-maximal effect
Method in brief: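 ATP-based viability (ATPlite), 1,000 cells/well, 16 h pre-incubation, 48 h compound at 37 C, 5% CO2, 15 min RT before read.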

[1] = Drug repurposing screens with cells derived from glioblastoma tumor samples (AID 1345199); conditions: GBM patient neurospheres viability, ATP luminescence, 48 h; also: nearly all actives have a fitted effect of over 40% in size; also: potency is read from the fitted curve at half-maximal effect; as to activity, negative = cell killing: % is scaled to controls: 0 for no effect and ±100 for the full control effect
Method in brief: (§1)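 Four patient lines of CD133+ GBM neurospheres were screened at several concentrations; hits were retested in those lines plus three slower-growing GBM lines, using 48-hour treatment and ATP-based viability.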

astro = assay: as above; conditions: viability, ATP luminescence, 48 h; series mostly up to 45.9 µM
Method in brief: as §1

[2] = target: Nuclear receptor subfamily 1 group I member 2 (Rattus norvegicus) (UniProt Q9R1A7); assay: qHTS assay for small molecule activators of the rat pregnane X receptor (rPXR) signaling pathway (AID 651751; call rule not given here; also: 0% is about no effect); conditions: rPXR reporter cells, luciferase (One-Glo), 24 h
Nuclear receptor subfamily 1 group I member 2 (Rattus norvegicus), sequence (Q9R1A7 whole entry, looked up): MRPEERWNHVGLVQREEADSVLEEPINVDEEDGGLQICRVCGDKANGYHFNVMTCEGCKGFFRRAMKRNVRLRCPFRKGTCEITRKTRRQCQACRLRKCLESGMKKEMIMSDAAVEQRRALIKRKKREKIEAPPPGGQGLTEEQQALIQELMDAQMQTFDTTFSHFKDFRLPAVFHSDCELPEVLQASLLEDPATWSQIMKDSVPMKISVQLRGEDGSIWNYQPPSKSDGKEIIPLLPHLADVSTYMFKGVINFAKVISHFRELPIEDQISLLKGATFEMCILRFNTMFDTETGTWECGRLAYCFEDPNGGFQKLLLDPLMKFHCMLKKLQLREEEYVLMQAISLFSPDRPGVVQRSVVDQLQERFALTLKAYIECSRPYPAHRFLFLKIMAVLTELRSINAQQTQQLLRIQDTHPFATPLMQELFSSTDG

[3] = qHTS assay to identify inhibitors of the type 1 interferon - major histocompatibility complex class I in skeletal muscle: Counter screen cell viability and HiBit confirmation (AID 1347412); conditions: iHSKM muscle cells + IFN-b, HiBiT or CellTiter-Glo, 24 h; also: potency is read from the fitted curve at half-maximal effect; nearly all actives have a fitted effect of over 60% in size
Method in brief: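 After 24 h with human IFN-beta (4 ng/ml) and compound titrations (top 46 uM final, 1:3, 12 points), HLA-B HiBit myoblasts were lysed for either Nano-Glo HiBiT luminescence or CellTiter Glo viability on paired plates.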

[4] = qHTS assay for small molecule activators of the human pregnane X receptor (PXR) signaling pathway (AID 720659; call rule not given here; also: 0% is about no effect)
[5] = at 45.9 µM (top of the series), tumour line B
[6] = at 46.1 µM (top of the series), tumour line C
[7] = at 45.9 µM (top of the series), tumour line D
[8] = at 46 µM (top of the series), tumour line A
[9] = at 20 µM (top of the series), tumour line C
[10] = at 21.2 µM (top of the series), tumour line B
[11] = at 21.2 µM (top of the series), tumour line D
[12] = at 21.3 µM (top of the series), tumour line A

CCN(CC)CCNC(=O)c1ccc(N)cc1
inactive: Potency (Tov112D) | activity, negative = cell killing [1, 5] -3.23% | activity, negative = cell killing [1, 6] 15.6% | Potency (astro)

O=C1NC(=O)C(c2ccccc2)(c2ccccc2)N1
inactive: Potency (Tov112D) | activity, negative = cell killing [1, 5] -5.12% | activity, negative = cell killing [1, 7] -12.9% | activity, negative = cell killing [1, 8] -29.6% | activity, negative = cell killing [1, 6] 10.5% | max response [2] -3.01% and 3.12% and 2.23%

CC(C)NCC(O)COc1cccc2[nH]ccc12 (stereo unspecified)
inactive: Potency (Tov112D) | activity, negative = cell killing [1, 5] -5.39% | activity, negative = cell killing [1, 7] -14.8% | activity, negative = cell killing [1, 8] -24.6% | activity, negative = cell killing [1, 6] 1.52%

Cc1nnc(C(C)C)n1C1C[C@H]2CC[C@@H](C1)N2CC[C@H](NC(=O)C1CCC(F)(F)CC1)c1ccccc1 (stereo partly specified)
inactive: activity, negative = cell killing [1, 5] -4.81% | activity, negative = cell killing [1, 7] -11.6% | activity, negative = cell killing [1, 6] 5.31%

CC(=O)CCCCn1c(=O)c2c(ncn2C)n(C)c1=O
inactive: Potency (Tov112D) | activity, negative = cell killing [1, 9] -6.47% | activity, negative = cell killing [1, 10] 0.116% | activity, negative = cell killing [1, 11] 1.87% | activity, negative = cell killing [1, 12] -23.5%

O=C(O)c1c(Cl)c(Cl)c(Cl)c(Cl)c1-c1c2cc(I)c(=O)c(I)c-2oc2c(I)c(O)c(I)cc12
inactive: activity, negative = cell killing [1, 6] -28.5%

NC(N)=Nc1nc(CSCC/C(N)=N/S(N)(=O)=O)cs1
inactive: Potency (Tov112D) | activity, negative = cell killing [1, 5] -1.53% | activity, negative = cell killing [1, 7] -7.06% | activity, negative = cell killing [1, 8] -13.8% | activity, negative = cell killing [1, 6] -8.17% | Potency (astro)

C=C1C(=O)[C@@]23C(CC[C@@H]1[C@H]2O)[C@@]12CO[C@]3(O)[C@@H](O)[C@@H]1C(C)(C)CC[C@@H]2O (stereo partly specified)
inactive: Potency (Tov112D)
active: Potency ([3]; HiBiT) 8.83 µM | Potency ([3]; Viability) 35.2 µM

CCN(CC)C(=O)c1ccc(O)c(OC)c1
inactive: Potency (Tov112D) | activity, negative = cell killing [1, 9] -17.1% | activity, negative = cell killing [1, 10] -3.79% | activity, negative = cell killing [1, 11] 8.85% | activity, negative = cell killing [1, 12] -7.96% | activity, negative = cell killing [1, 5] -9.11% | activity, negative = cell killing [1, 7] 5.23% | activity, negative = cell killing [1, 8] -18.7% | activity, negative = cell killing [1, 6] -18.9%

Cc1nc(N)sc1-c1ccnc(Nc2ccc(N3CCOCC3)cc2)n1
active: Potency (Tov112D) 12.6 µM | Potency ([3]; HiBiT) 5.57 µM

CC(C(=O)O)c1ccc(-c2ccccc2)c(F)c1 (stereo unspecified)
inactive: activity, negative = cell killing [1, 9] -24.7% | activity, negative = cell killing [1, 10] -12.6% | activity, negative = cell killing [1, 11] -11% | activity, negative = cell killing [1, 12] -20.3%

CN1[C@@H]2CCC[C@@H]1CC(NC(=O)c1nn(C)c3ccccc13)C2 (stereo partly specified)
active: Potency ([1]; tumour line A) 12.6 µM

CC1=C(/C=C/C(C)=C/C=C/C(C)=C/C(=O)Nc2ccc(O)cc2)C(C)(C)CCC1
inactive: outcome [4]

O=C(O)c1cc(O)c2c(c1)C(=O)c1cccc(O)c1C2=O
inactive: outcome [4]

Reference: PubChem BioAssay (NCATS)
